For 28 compounds, inhibition results are on record in PubChem BioAssay AID1866 (The Scripps Research Institute Molecular Screening Center, 2009).

In general, inhibition refers to the change of the read-out against control, counted positive when it falls.

About 40 (3%) of roughly 1,300 compounds were called active.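 How the source made its calls: active means inhibition above that campaign's mean inhibition plus 3 SD (cut at about 0.46% in these data); inactive means the rest.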 These entries were drawn from the full list.

The assay deals with Beta-lactamase TEM (Escherichia coli) (UniProt P62593). In words: TEM-1 serine beta-lactamase inhibitors, counter-screen for VIM-2 inhibitor project, biochemical, epi-absorbance, HTS (AID 1866).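 Further: 0% = TEM-1 with DMSO and 100% = TEM-1 with 100 µM potassium clavulanate.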 The note with it: Purified TEM-1, nitrocefin hydrolysis, epi-absorbance fluorescence; at 5.6 µM; active compounds read high. For orientation: The purpose of a counterscreen is to sort out artefacts and off-target activity.
Chain of Beta-lactamase TEM (Escherichia coli) (P62593 whole entry, looked up): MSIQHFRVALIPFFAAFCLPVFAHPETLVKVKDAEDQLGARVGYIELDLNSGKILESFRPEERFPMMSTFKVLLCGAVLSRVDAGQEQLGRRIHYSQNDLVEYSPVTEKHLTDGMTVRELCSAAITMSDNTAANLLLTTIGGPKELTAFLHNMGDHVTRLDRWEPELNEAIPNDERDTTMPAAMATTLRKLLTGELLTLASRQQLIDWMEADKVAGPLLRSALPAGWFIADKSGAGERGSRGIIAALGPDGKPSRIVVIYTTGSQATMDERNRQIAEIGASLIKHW
Turning to `CN(C)CCNc1ccc(-c2n[nH]c(=O)c3ccccc23)cc1[N+](=O)[O-]`, the inhibition was -7.17% (inactive).

Turning to `Cc1cc(-c2ccc(/C=N/n3cnnc3)o2)c([N+](=O)[O-])cc1C`, the inhibition is -5.24% (inactive).

For `C=CCn1c(-c2ccccc2OCC)n[nH]c1=S`, the inhibition is -3.6% (inactive).

Regarding `CC(C)(C)CC(=O)Nc1nnc(SCC(=O)NCc2cccs2)s1`, the inhibition is -5.92% (inactive).

Take `CCOc1cc(/C=C2\SC(N3CCCC(C)C3)=NC2=O)ccc1O` (stereo not drawn): the inhibition was -1.56% (inactive).

`O=c1[nH]c(-c2ccccc2)c(-c2ccccc2)[nH]1`: the inhibition was -4.67% (inactive).

Consider `COc1nc(N=C(N)N)nc2c(C)cccc12`, for which the inhibition is -4.69% (inactive).

For `CN1CCN(c2ccc(NC(=O)c3ccc4c(c3)[nH]c(=O)n4Cc3ccc(F)cc3)cc2)CC1`, the inhibition is -7.55% (inactive).

As for `CC1CCCC(C)N1CCCNC(=O)c1cc2c(=O)n(C)c3ccccc3c2n1C` (stereo not drawn), the inhibition is -6.6% (inactive).

For `Cn1c2ccccc2c(=O)c2c(O)cccc21`, the inhibition was -0.94% (inactive).

For `CCCc1ccc(OCCNC(=O)c2ccco2)cc1`, the inhibition was -6.4% (inactive).

`COC(=O)c1ccc(-c2noc(CN(Cc3ccccn3)CC3CCCO3)n2)cc1` (stereo not drawn): the inhibition was -7.22% (inactive).

On to `COc1cc(/C=N/Nc2nn3cnnc3c3ccccc23)cc(OC)c1OC`, for which the inhibition was -3.82% (inactive).

Take `COc1cc(NC(=O)C2=C(C)OCCS2)c(Cl)cc1C(=O)NCCN1CCN(C)CC1`: the inhibition is -9.7% (inactive).

Consider `Nc1nnc2c(C(F)(F)F)nc3ccccc3n12`, for which the inhibition is -1.12% (inactive).

Take `Cc1cc(C)c2nc3nc(C)cc(C)c3c(N)c2c1`: the inhibition was -4.56% (inactive).

Turning to `CCC1CCCCN1CCCNC(=O)c1cc2c(Cl)nc3ccccc3c2s1` (stereo not drawn), the inhibition was -6.12% (inactive).

With `Clc1cc(-c2ccc(/C=N/n3cnnc3)o2)ccc1Br`, the inhibition is -5.72% (inactive).

Consider `CCN1CCN(C(=O)Cn2nc(C)n3c(cc4c(OC)cccc43)c2=O)CC1`, for which the inhibition was -7.04% (inactive).

Consider `Cn1c(=O)c2c(nc(N3CCOCC3)n2CCNC2=NCCC2)n(C)c1=O`, for which the inhibition was -4.49% (inactive).

Turning to `COc1ccc(/C=N/N(C)C2=NS(=O)(=O)c3ccccc32)cc1OC`, the inhibition is -6.76% (inactive).

In the case of `COc1cc(-c2nn3c(-c4cccc(C)c4)nnc3s2)cc(OC)c1OC`, the inhibition is -6.23% (inactive).

With `Cc1cccn2c(=O)c(C=O)c(Nc3ccc(S(N)(=O)=O)cc3)nc12`, the inhibition was -4.52% (inactive).

As for `O=C(NCCCN1CCOCC1)c1cnn2c(-c3ccccc3)cc(-c3ccccc3)nc12`, the inhibition is -5.7% (inactive).

With `CCOCCCNc1c(CC)c(C)c(C#N)c2nc3ccccc3n12`, the inhibition was -5.82% (inactive).

In the case of `Cc1ccc2nc(C)c3c(c2c1)N(c1ccccc1)CC3`, the inhibition was -5.53% (inactive).

As for `Nc1cccc2c1C(=O)N(Cc1nnc(-c3ccccc3Br)o1)C2=O`, the inhibition was -0.93% (inactive).

For the compound `Cc1cc([N+](=O)[O-])c(-c2ccc(/C=N/n3cnnc3)o2)cc1Cl`, the inhibition is -6.25% (inactive).
